# Screening results: PubChem, National Center for Advancing Translational Sciences (NCATS)
# Only some compounds are listed: those with a hit (about 10% of all), similar ones and a draw of the others.
# KB-V1 cytotox: qHTS assay for MDR1-selective chemotherapeutics: Primary screen using the drug-selected MDR subline cells KB-V1. actives 3.4% (n = 400,000). KB-V1 MDR cells viability, CellTiter-Glo, 72 h. Potency, µM (series often up to 46.1 µM), hits mostly cytotoxic; further: on the % scale 0 is the no-effect control and ±100 the full control effect; nearly all actives have a fitted effect of over 60% in size
#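 KB-V1 MDR subline cells in DMEM (phenol-red free, 10% FBS) exposed to compounds in qHTS concentration series for 72 h at 37 degrees C. Viability read by CellTiter-Glo luminescence; concentration-effect curves fitted after normalization and correction.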
# RORg inh: qHTS for inhibitors of ROR gamma transcriptional activity | Nuclear receptor ROR-gamma (Mus musculus), P51450 | Drosophila S2 Gal4-RORgamma UAS-luciferase reporter, 20 h | Potency, µM (highest dose often 53.6 µM), for inactives: at the top dose activity change, negative = inhibition, most hits filed as inhibitors | actives 5.4% (n = 310,000) | AID 2551, 2010; further: on the % scale 0 is the no-effect control and ±100 the full control effect; nearly all actives have a fitted effect of over 60% in size
# Target sequence (P51450 whole entry, looked up, the tested form may be a part): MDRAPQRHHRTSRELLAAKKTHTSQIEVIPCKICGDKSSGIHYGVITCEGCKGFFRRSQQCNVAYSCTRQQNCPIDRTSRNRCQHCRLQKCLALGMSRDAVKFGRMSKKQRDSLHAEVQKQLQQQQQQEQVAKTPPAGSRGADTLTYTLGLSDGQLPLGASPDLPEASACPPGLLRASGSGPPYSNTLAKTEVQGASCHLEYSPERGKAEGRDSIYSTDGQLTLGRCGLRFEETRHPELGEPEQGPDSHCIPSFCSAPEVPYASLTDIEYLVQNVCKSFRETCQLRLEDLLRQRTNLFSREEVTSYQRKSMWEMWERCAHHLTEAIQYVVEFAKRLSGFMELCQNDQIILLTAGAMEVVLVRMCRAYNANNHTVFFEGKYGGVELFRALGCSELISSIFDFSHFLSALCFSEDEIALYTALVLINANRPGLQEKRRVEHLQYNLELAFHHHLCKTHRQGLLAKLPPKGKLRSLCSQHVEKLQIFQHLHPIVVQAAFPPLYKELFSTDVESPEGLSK
#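 Using a luciferase readout, inhibitors were identified by reduced reporter activity in Drosophila cells coexpressing a copper-inducible Gal4–ROR gamma fusion and UAS-driven Photinus luciferase, incubated 20 hr after 700 uM copper sulfate.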
# MCF10A rerep: A quantitative high throughput screen for small molecules that induce DNA re-replication in MCF 10a normal breast cells; AID 624296, 2012; actives 2.9% (n = 350,000); Potency, µM (top dose mostly 46.1 µM), inactives show at the top dose activity, positive = re-replication, usual class: activators; MCF 10A DNA re-replication, Hoechst nuclear intensity, 48 h; further: % of control where 0% means no effect; nearly all actives have a fitted effect of over 50% in size
# KB-3-1 cytotox: qHTS assay for MDR1-selective chemotherapeutics: Primary screen using the parental adenocarcinoma cell KB-3-1; actives 1.4% (n = 400,000); KB-3-1 viability, CellTiter-Glo ATP luminescence, 72 h; Potency, µM (highest dose often 46.1 µM), usual class: cytotoxic; further: on the % scale 0 is the no-effect control and ±100 the full control effect; nearly all actives have a fitted effect of over 60% in size
#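 Viability of parental KB-3-1 cells, measured by CellTiter-Glo luminescence, followed a 72 h incubation at 37 °C with pinned compounds in phenol-red-free DMEM containing 10% FBS.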
# VP16 counter: VP16 counterscreen qHTS for inhibitors of ROR gamma transcriptional activity; Drosophila S2 Gal4-VP16 UAS-luciferase, luminescence, 20 h; Potency, µM (series often up to 53.6 µM), without a hit: top-dose activity, negative = inhibition, most hits filed as inhibitors; actives 3.5% (n = 310,000); AID 2546, 2010;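 further: Gal4-VP16 expression switched on by copper sulfate through the metallothionein promoter; on the % scale 0 is the no-effect control and ±100 the full control effect; nearly all actives have a fitted effect of over 50% in size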
# SW480 rerep: A quantitative high throughput screen for small molecules that induce DNA re-replication in SW480 colon adenocarcinoma cells | SW480 DNA re-replication, Hoechst DNA content imaging, 48 h | Potency, µM (titrated, usually from 46.1 µM), inactives show at the highest dose re-replication activation, usual class: activators | actives 1.8% (n = 340,000) | AID 624297, 2012; further: % of control where 0% means no effect; nearly all actives have a fitted effect of over 55% in size
#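 Per well, 250 cells were exposed to pinned compound for 48 hr. Nuclear DNA was visualised with Hoechst (40 min, 37 C) and total object intensity recorded by fluorescence scanning.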
# The depositor's hits bear a star; i = inactive; ? = inconclusive; . = not tested or not shown; [ ] = another dose, or the depositor's remark. The call rests on the fitted dose curve; in most records, active means well fitted curve in the direction sought with a large enough effect; inconclusive means small, poorly fitted or top-dose-only effect, or another doubt; inactive means no such curve, though single readings can be large; an effect the other way counts as inactive or inconclusive. Potency means the concentration at half of the fitted maximal effect.
SMILES,KB-V1 cytotox,RORg inh,MCF10A rerep,KB-3-1 cytotox,VP16 counter,SW480 rerep
CCCN(CCC)CC(O)Cn1cc(/C=C/C(=O)c2cccs2)c2ccccc21 (stereo unspecified),?,-36.2%,?,?,?,16.4µM*
C1CCN(c2nc3nonc3nc2N2CCCC2)C1,i,23.7%,-1.4%,i,0.1%,-11.5%
COc1ccc(NC(=S)NN2CCN(C)CC2)cc1,?,-3.3%,-8.3%,i,-5.6%,-6.5%[9.22 µM]
Cc1ccc(C)c(CN2CCC(CNC(=O)Nc3ccc(C)c(C)c3)CC2)c1,18.4µM*,-16.8%,?,?,-6.6%,?
CCOC(=O)C1CCCN(C(=O)c2cc(COc3ccc(C)nc3)on2)C1 (stereo unspecified),16.4µM*,31.8%,-1.1%,i,-1.1%,?
COc1cc(NC(=O)c2noc3c2CC(C(C)(C)C)CC3)cc(OC)c1OC (stereo unspecified),16.4µM*,.,.,i,.,.
Cn1c(NC(=S)Nc2ccccc2)nc2ccccc21,?,0.501µM*,-0.5%,i,1µM*,0.0%
O=C(O)C(=O)/C(=C\c1ccccc1)c1ccc2ccccc2n1,i,-23.4%,0.4%,?,9.6%,0.2%
COc1ccc(NC(=O)C2CC3C=CC2C3)c([N+](=O)[O-])c1 (stereo unspecified),20.6µM*,.,12.0%,i,.,1.5%
Cn1c(=O)cc(SCC(=O)NCc2ccc(F)cc2)c2ccccc21,i,10.1%,14.6µM*,?,-5.8%,15.1%
CCCCc1ccc(CC(=O)NO)cc1,i,.,.,i,.,.
O=C1CC(Sc2ncccn2)C(=O)N1c1ccccc1C(F)(F)F (stereo unspecified),i,4.47µM*,8.5%,i,7.08µM*,-5.2%
CC(C)C(=O)Nc1cccc(C(=O)Nc2nnc(CC(C)(C)C)s2)c1,i,.,.,i,.,.
CC(=O)CC1OC(=O)C(Br)=C1NCc1ccccc1 (stereo unspecified),i,?,2.59µM*,i,20µM*,?
Cc1cccc(-n2cc(-c3ccccc3)[nH]c2=S)c1,i,2.51µM*,5.1%,i,7.08µM*,-15.8%
O=C(Cc1ccccc1)Nc1ccc(NC(=O)c2ccco2)nc1,i,31.5%,11.1%,i,0.4%,-5.1%
CCOc1ccc(C(=O)CC(C(=O)O)N2CCCCC2)cc1 (stereo unspecified),i,.,?,?,.,?
COc1ccc(N2CC(C(=O)N/N=C/c3cc([N+](=O)[O-])ccc3O)CC2=O)cc1 (stereo unspecified),i,5.62µM*,?,?,17.8µM*,?
C/C(=N\NC(=O)c1ccc(OC2CCCC2)cc1)c1ccc(O)cc1,?,14.1µM*,?,3.66µM*,?,8.5%
Clc1ccc(Nc2c3c(nc4ncnn24)CCC3)cc1,7.31µM*,?,-2.5%,i,-17.2%,-25.7%
Clc1ccc(-n2cc(-c3ccc(Br)cc3)[n+]3c2CCCCC3)cc1,i,2.9%,5.7%,?,-9.9%,?
CCOc1ccc(NS(=O)(=O)c2c(C)nc3sc(C)c(C)n3c2=O)cc1,?,.,.,i,.,.
CN(C)c1ncnc2c1ccn2C1OC(CO)C(O)C1O (stereo unspecified),?,.,2.31µM*,0.82µM*,.,14.6µM*
COc1ccc(-c2c(-c3cc(OC)cc(OC)c3)n(C)c3ccc(-c4ccc5[nH]ccc5c4)cc23)cc1,i,.,?,23.1µM*,.,-1.4%
NC(=NCCc1ccc(Cl)cc1)NS(=O)(=O)c1ccc(F)cc1,14.6µM*,?,-11.0%,?,-7.4%,-15.7%
SMILES,KB-V1 cytotox,RORg inh,MCF10A rerep,KB-3-1 cytotox,VP16 counter,SW480 rerep
Cc1ccc(OCc2nc(-c3ccccn3)n[nH]2)cc1,i,3.16µM*,21.9%,?,5.01µM*,9.8%
C(=N\Nc1nc2ccccc2[nH]1)/c1ccncc1,i,15.4%,?,i,?,-7.2%
O=C(CSc1ccc(-c2ccccn2)nn1)c1ccc(F)cc1,i,-26.7%,-2.1%,i,15.7%,-2.1%
COCCNC(=O)c1cccc2c(-c3ccnn3C)coc12,i,.,.,i,.,.
Cc1cc(Cl)c2oc(C(=O)N(CCO)Cc3ccccc3)c(C)c2c1,i,?,9.9%,i,11.9%,?
C=CCc1cccc2cc(C(=O)Nc3ccc(CC(=O)O)cc3)c(=O)oc12,i,3.98µM*,-1.2%,i,?,-3.1%
CCCCCn1c(=N)c(S(=O)(=O)c2ccc(Cl)cc2)cc2c(=O)n3cccc(C)c3nc21,8.2µM*,-5.6%,?,?,0.2%,11.4%
CC(=O)c1ccc(Oc2ncnc(N)c2[N+](=O)[O-])cc1,?,-25.0%,4.11µM*,?,3.6%,-0.7%
CCOc1cccc(-c2c(C(=O)N/N=C/c3cccs3)nnn2-c2nonc2N)c1,i,7.08µM*,19.9%,i,11.2µM*,?
COc1cccc(-c2ccc3c(N)c(C(=O)Nc4ccccc4C)sc3n2)c1,i,.,.,i,.,.
CCOc1ccc(NC(=S)NC(=O)c2ccco2)cc1,i,6.31µM*,-2.3%,i,?,-0.4%
O=C(NC(=S)Nc1ccccc1[N+](=O)[O-])c1ccccc1Cl,?,3.98µM*,-3.6%,13µM*,?,-35.3%
CCOc1cc(N2CCOCC2)c(OCC)cc1NC(=O)c1ccccc1C,?,-4.1%,-6.9%,i,9.9%,-2.5%
C=CCc1cccc(/C=N/n2cnnc2)c1O,i,7.08µM*,1.2%,i,-11.6%[0.365 µM],26.1%
CCN(CC)C(=O)CSc1nnc([C@H](Cc2c[nH]c3ccccc23)NC(=O)OC(C)(C)C)o1,14.6µM*,25.8%,0.4%,i,4.8%,1.4%
CCN(C(=O)c1cc2c(=O)oc3ccc(C)cc3c2s1)c1ccccc1F,i,.,.,i,.,.
COc1ccc(-c2nc(CS(=O)(=O)CC(=O)NCCc3cc(OC)ccc3OC)c(C)o2)cc1,8.2µM*,2.7%,7.7%,i,-5.7%,2.2%
CCNC(=O)CC1C(=O)N(c2ccccc2)C(=O)N1Cc1ccc(F)cc1 (stereo unspecified),i,.,.,i,.,.
